Our source for the inhibition values is PubChem BioAssay AID1445 (SRMLSC, 2008).

The campaign covered roughly 220,000 compounds. About 910 (0.41%) were called active. This excerpt belongs to a sample that is enriched for actives. Potency and affinity values are given separately. A number with no mark means an inactive call.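 How the source made its calls: active means primary inhibition above the hit cutoff, then over 50% inhibition at one or more dose response concentrations (cut at about 23% in these data, passing the limit was not always enough); inconclusive means conflicting primary data, or primary hits not chosen for dose response; inactive means low primary inhibition, or under 50% at every dose.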

In the assay the target is Aminopeptidase N (Plasmodium falciparum (isolate 3D7)) (UniProt O96935). The experiment in a line: P. falciparum M1AAP inhibitors, biochemical, fluorogenic H-Leu-NHMec substrate, 1536-well (AID 1445).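 Further: plate controls were DMSO full reaction for no effect and no enzyme background for full effect.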 Particulars: recombinant M1AAP, H-Leu-NHMec fluorogenic kinetic assay; at 30 µM, stronger effect = higher value unless noted.
Sequence of Aminopeptidase N (Plasmodium falciparum (isolate 3D7)) (O96935 whole entry, looked up): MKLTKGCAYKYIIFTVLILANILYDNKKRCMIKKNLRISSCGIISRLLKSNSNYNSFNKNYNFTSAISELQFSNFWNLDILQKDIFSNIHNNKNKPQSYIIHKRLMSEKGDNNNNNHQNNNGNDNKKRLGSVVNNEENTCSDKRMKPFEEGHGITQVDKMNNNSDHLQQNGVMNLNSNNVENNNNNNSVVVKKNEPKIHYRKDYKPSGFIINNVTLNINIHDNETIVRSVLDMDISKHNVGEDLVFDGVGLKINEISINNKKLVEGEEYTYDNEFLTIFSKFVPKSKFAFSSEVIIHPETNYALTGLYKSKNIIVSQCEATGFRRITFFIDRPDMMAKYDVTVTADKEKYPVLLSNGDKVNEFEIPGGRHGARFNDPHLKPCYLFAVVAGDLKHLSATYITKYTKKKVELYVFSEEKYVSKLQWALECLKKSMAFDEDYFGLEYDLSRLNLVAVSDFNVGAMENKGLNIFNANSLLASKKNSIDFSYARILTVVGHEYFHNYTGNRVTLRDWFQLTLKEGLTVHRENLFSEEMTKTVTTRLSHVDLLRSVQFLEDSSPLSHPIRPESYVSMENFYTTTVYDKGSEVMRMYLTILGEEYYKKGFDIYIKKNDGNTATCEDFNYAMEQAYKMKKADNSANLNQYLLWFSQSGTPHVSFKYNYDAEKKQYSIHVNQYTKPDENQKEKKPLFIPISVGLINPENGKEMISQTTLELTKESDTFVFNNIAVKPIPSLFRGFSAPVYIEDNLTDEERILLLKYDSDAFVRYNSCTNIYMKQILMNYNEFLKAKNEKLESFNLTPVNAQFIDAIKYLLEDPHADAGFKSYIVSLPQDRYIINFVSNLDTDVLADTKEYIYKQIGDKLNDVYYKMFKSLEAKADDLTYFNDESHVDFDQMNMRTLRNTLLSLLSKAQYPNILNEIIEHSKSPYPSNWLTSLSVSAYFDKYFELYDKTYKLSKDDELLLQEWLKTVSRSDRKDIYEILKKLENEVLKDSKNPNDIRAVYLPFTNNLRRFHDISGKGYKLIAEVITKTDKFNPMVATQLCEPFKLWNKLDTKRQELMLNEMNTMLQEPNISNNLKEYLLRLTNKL
Consider `O=Cc1ccc2cccnc2n1`, for which the inhibition is 3.17%.

In the case of `O=C1NC(=O)/C(=C\c2ccccc2OCc2ccccc2)S1`, the inhibition was 12.7%.

As to `CCOC(=O)C1(CC2CCCCO2)CCN(C(=O)Nc2ccccc2CC)CC1` (stereo not given), the inhibition is 1.45%.

As to `Cc1ccc(S(=O)(=O)Nc2nc(C)c(C(=O)Nc3ccccc3)s2)cc1`, the inhibition is 4.37%.

As for `CC(C)NC(=S)N(C)C1(c2ccccc2Cl)CCCCC1=O` (stereo not given), the inhibition was 2.06%.

Consider `CCOc1ccccc1Nc1nnc(SCC(=O)Nc2ccc3[nH]c(=O)[nH]c3c2)s1`, for which the inhibition is 1.06%.

In the case of `Cc1ccc(-c2csc3ncnc(NS(=O)(=O)c4ccc(Cl)cc4)c23)cc1`, the inhibition is -5.44%.

As for `CCOc1ccc(/C=C2\SC(=S)NC2=O)cc1OC`, the inhibition was 17.4%.

With `O=C(O)CCCC(=O)NNc1ncnc2ccccc12`, the inhibition was 13.7%.

Regarding `COc1cc(C)nc(N2CCCC(C(=O)Nc3cccc(Cl)c3Cl)C2)n1` (stereo not given), the inhibition is 1.36%.

Take `Cc1c(Cl)cnc(NC(=O)CSc2nncs2)c1Cl`: the inhibition is -1.74%.

Consider `O=C(N/N=C/c1ccccc1Cl)c1[nH]c2ccc(Br)cc2c1-c1ccccc1`, for which the inhibition was -5.79%.

For `CC(C)NCc1c(O)c(Br)cc2oc3c(c12)CCCC3`, the inhibition was 9.95%.

Turning to `CCc1nnc(NS(=O)(=O)c2ccc(NC(=S)NC(=O)c3ccc(F)cc3)cc2)s1`, the inhibition is 22.7%.

Turning to `Oc1ccc(N=Nc2n[nH]c(-c3ccc(Cl)cc3)n2)cc1`, the inhibition is 26.6% (active).

`CN1CCN(Cc2c(O)ccc3c(-c4ccccc4)cc(=O)oc23)CC1`: the inhibition was 20.2%.

Take `O=C(O)CSc1nc(-c2ccccc2)nc2c1oc1ccccc12`: the inhibition is 8.15%.

In the case of `O=C(N=Nc1c(O)[nH]c2ccccc12)c1cccc(S(=O)(=O)Nc2ccccc2Cl)c1`, the inhibition was 13.3%.

Consider `Cc1onc(-c2c(F)cccc2Cl)c1C(=O)Nc1ccc(S(=O)(=O)Nc2ncccn2)cc1`, for which the inhibition was 13.8%.

For the compound `COc1ccc(C(C)=O)cc1CSc1nncn1C`, the inhibition is 4.42%.

For the compound `COC(=O)CSc1[nH]c2ccc(F)cc2c1[N+](=O)[O-]`, the inhibition was 13%.

`C=C(C)c1cccc(C(C)(C)NC(=O)Nc2cc(C)ccn2)c1`: the inhibition was 14.8%.

As to `Cc1ccc(N2CC(C(=O)Nc3cccnc3)CC2=O)cc1` (stereo not given), the inhibition is -4.99%.

Regarding `COc1ccc(NC(=O)c2ccccc2C)c(OC)c1`, the inhibition was 5.69%.

Turning to `COc1ccc(-n2c(SCC(=O)NCc3ccco3)nnc2-c2c[nH]c3ccccc23)cc1`, the inhibition was 3.42%.

With `CC(C(=O)NC1C(=O)N2C(C(=O)O)=C(CSc3nnnn3C)CSC12)n1cc(Cl)cn1` (stereo not given), the inhibition is 6.59%.

In the case of `Cc1ccc(S(=O)(=O)Nc2nc3n(n2)C(c2ccc(Cl)cc2)CC(=O)N3)cc1` (stereo not given), the inhibition is 4.26%.

Consider `Cc1cccc2cc(C(c3nnnn3CC3CCCO3)N3CCc4ccccc4C3)c(=O)[nH]c12` (stereo not given), for which the inhibition was 12.2%.

Take `COc1ccc(Cc2nnc(SCC(=O)NC3CCCCC3)n2C)cc1`: the inhibition is 24.3% (active).

With `CCn1cc(CNC(=O)CSc2nc(-c3ccc(OC)c(OC)c3)cc(C(F)(F)F)n2)c(C)n1`, the inhibition is 8.78%.

`CC1(C)N=C(N)N=C(N)N1c1ccc(OCCCOc2ccccc2)c(Cl)c1`: the inhibition is -0.74%.

With `CSc1ccc(S(=O)(=O)NC(C)c2ccccc2)cc1` (stereo not given), the inhibition is -2.61%.

Take `CSc1nc2ncc(-c3ccsc3)c(N)n2n1`: the inhibition was 7.33%.

Take `CCn1nnnc1SCC(=O)Nc1ccc(OCc2ccccc2)cc1`: the inhibition is 7.63%.

For the compound `Cn1nnnc1SCC(=O)Nc1c(Cl)cccc1Cl`, the inhibition was -11.1%.

As to `C=CCn1c(CCNC(=O)c2ccccc2F)nnc1SCC(=O)Nc1nc(C)cs1`, the inhibition is -1.07%.

As for `Cn1c(=O)c2c(nc(SCCN3CCOCC3)n2Cc2ccc(F)cc2)n(C)c1=O`, the inhibition was -1.46%.

As for `CCCN(Cc1ccccc1)C(=S)Nc1ccc(C(C)=O)cc1`, the inhibition was 0.74%.

For the compound `CCC(C)(C)NC(=O)CN(C(=O)CCC(=O)Nc1cc(C)ccn1)c1ccc2c(c1)OCO2`, the inhibition was 10.3%.

Turning to `N#Cc1nc(COc2ccc(-c3ccccc3)cc2)oc1NCCCN1CCOCC1`, the inhibition is -3.18%.

For `Cc1cccc2cc(CN(CCN3CCOCC3)C(=O)NCc3ccccc3)c(=O)[nH]c12`, the inhibition was 11.1%.

On to `CCCOc1ccc(CSc2n[nH]c(C)n2)cc1`, for which the inhibition was 8.48%.

`CCN(CC)S(=O)(=O)c1ccc(-c2nnc(SC)o2)cc1`: the inhibition is -2.39%.

Regarding `O=C(Nc1ccccc1[N+](=O)[O-])c1cc2ccccc2nc1Cl`, the inhibition was 0.38%.

As for `CC(O)CNCCCOc1ccc(Cl)cc1C(C)(C)C` (stereo not given), the inhibition was 2.63%.

Take `CC(C)CSC1=NSC2=NC(=O)/C(=C\c3coc4ccccc4c3=O)C(=N)N12`: the inhibition is 19.5%.

`C/C=C/c1ccc(OCCOc2ccc(C=O)cc2)c(OC)c1`: the inhibition is 9.05%.

Turning to `COCCCNC(=O)Cn1nnc(-c2ccc(NC(=O)c3ccccc3F)cc2)n1`, the inhibition was 0.6%.

Take `CCOc1cc(/C=C(/C#N)c2nc3ccccc3[nH]2)ccc1Oc1ccc([N+](=O)[O-])cn1`: the inhibition is 1.44%.

`COc1cccc(C(=O)NCc2ccccc2OC)c1`: the inhibition is 0.04%.

As for `Cc1cccc(C)c1OCC(=O)Nc1cccc(-c2nnc(-c3ccccc3)o2)c1`, the inhibition was 1.97%.

For `Cc1c(NC(=O)C(C)OC(=O)/C=C/c2ccccc2)c(=O)n(-c2ccccc2)n1C` (stereo not given), the inhibition was -2.48%.

As for `O=C(O)COc1ccccc1/C=N/NC(=O)CSc1nnc(SCc2ccccc2)s1`, the inhibition is 14.1%.

With `Cc1nc(-c2ccccc2O)n(-c2ccccc2)n1`, the inhibition is 14.8%.

As to `Cc1ccc(S(=O)(=O)c2nc(NN(C)C)sc2Cl)cc1`, the inhibition was 2.25%.

Regarding `CC1=C(C(N)=O)C(c2cccs2)NC(=O)N1` (stereo not given), the inhibition is 0.41%.

With `Cc1ccc(SCCC(=O)Nc2ccccc2C(=O)N2CCOCC2)cc1`, the inhibition was -3.27%.

On to `CC(=O)Nc1c(C(=O)c2ccccc2)oc2ccccc12`, for which the inhibition was 10.6%.

Take `O=c1ccc2ccc(Oc3ccc([N+](=O)[O-])cc3[N+](=O)[O-])cc2o1`: the inhibition is 11.5%.

Turning to `CC1=CN2C(=N)/C(=C/c3ccco3)C(=O)N=C2S1`, the inhibition is 11%.

On to `CC1CCc2c(sc3nc(CSc4n[nH]c(N)n4)[nH]c(=O)c23)C1` (stereo not given), for which the inhibition was -10.6%.

As for `CCCNS(=O)(=O)c1ccc(OCC(=O)NCCC2=CCCCC2)cc1`, the inhibition is 7.1%.

Consider `CC1CCCCC1NC(=O)CSc1nnc(CNC(=O)c2ccccc2)n1C` (stereo not given), for which the inhibition was -2.54%.

With `O=C(CSc1nc(O)cc(=O)[nH]1)N1c2ccccc2Sc2ccccc21`, the inhibition is 18.4%.

Regarding `Cc1cc(C)nc(SCC(=O)N/N=C/c2cccn2-c2ccc(O)cc2)n1`, the inhibition is 8.99%.

With `COc1ccc(N=C2SC(CC(=O)Nc3ccc(F)cc3)C(=O)N2Cc2ccco2)cc1` (stereo not given), the inhibition was 5.55%.

Regarding `CC1CCCN(Cc2c(O)ccc3c(=O)c(-c4nc5ccccc5s4)c(N)oc23)C1` (stereo not given), the inhibition was 24.6% (active).

In the case of `Cc1sc2ncnc(SCc3ccc(C(=O)O)cc3)c2c1C`, the inhibition was 8.46%.

In the case of `O=C(NCc1cccs1)C1CCCN(S(=O)(=O)c2ccc(Br)s2)C1` (stereo not given), the inhibition is 18.8%.

Consider `O=C(N/N=C/c1ccc(O)c(O)c1)C1c2ccccc2Oc2ccccc21`, for which the inhibition was 25.6% (active).

With `O=c1oc2cc(O)ccc2c2c1CCCC2`, the inhibition is 10.5%.

Consider `O=C(COC(=O)CCc1ccc(S(=O)(=O)N2CCOCC2)cc1)NCc1ccccc1Cl`, for which the inhibition was -2.82%.

Consider `Cc1ccc2cc(CN(Cc3ccco3)S(=O)(=O)c3c(C)ccc4nsnc34)c(=O)[nH]c2c1`, for which the inhibition is 8.06%.

For the compound `COc1cccc(-n2c(SCC(=O)NC3CCCCC3)nc3n[nH]c(C)c3c2=N)c1`, the inhibition is 57.3% (active).

For the compound `O=C(C1CC1)N1CCN(S(=O)(=O)c2ccc3c(c2)OCCO3)CC1`, the inhibition is 2.72%.

For the compound `Cc1nc(SCC(=O)NCc2cccs2)nc(C)c1C`, the inhibition was 1.91%.

`O=C(COC(=O)CCOc1ccccc1)NCc1ccco1`: the inhibition is 12.3%.

As for `Cc1ccc(S(=O)(=O)N2C(=O)/C(=C3\SC(=S)NC3=O)c3ccccc32)cc1`, the inhibition is 16.8%.

For `O=C(COC(=O)c1cccc(C(=O)OCC(=O)NCc2ccc(F)cc2)n1)NCc1ccc(F)cc1`, the inhibition was 5.21%.

Regarding `CCCCN(CC)S(=O)(=O)c1ccc2c(c1)CCCN2C(C)=O`, the inhibition is -2.36%.

With `O=C(CCCC(=O)N(CC(=O)NC1CCCC1)Cc1ccc2c(c1)OCO2)Nc1ccccn1`, the inhibition is 8.73%.

As for `COc1cc(OC)c(-c2c3cc(O)c(=O)cc-3oc3cc(O)c(O)cc23)cc1OC`, the inhibition is 22.9%.

For the compound `O=C(CCC(=O)N(CC(=O)NC1CCCC1)Cc1ccc2c(c1)OCO2)Nc1nccs1`, the inhibition was 12.3%.

Consider `O=C(O)CSc1nc(-c2cccs2)cc(C(F)(F)F)n1`, for which the inhibition is -2.67%.

On to `Cc1csc(Nc2ccccc2)[n+]1C`, for which the inhibition was -12.3%.

On to `CCOc1ccccc1NC(=O)CSc1nc2nc(-c3cccs3)cc(C(F)(F)F)c2c(=O)[nH]1`, for which the inhibition was 3.01%.

For `COc1ccc(C(=O)C(/C=N/O)=N/Nc2ccc(F)cc2)cc1`, the inhibition is 4.27%.

For the compound `CCCCOc1ccc(CC(=O)NCC(=O)O)cc1`, the inhibition was 3.76%.

With `CCC1=NN2C(=N)/C(=C\c3cccn3-c3ccc(Cl)cc3)C(=O)N=C2S1`, the inhibition was 8.09%.

For the compound `Cc1cc2cc(C(c3nnnn3Cc3ccco3)N3CCc4ccccc4C3)c(=O)[nH]c2cc1C` (stereo not given), the inhibition was 14%.

For `Cc1ccc(S(=O)(=O)Nc2ccccc2C(=O)OC(C)C(=O)Nc2ccc3ccccc3c2)cc1[N+](=O)[O-]` (stereo not given), the inhibition is -0.95%.

With `O=C(COC(=O)c1ccncc1)NCCCc1ccccc1`, the inhibition is 2.54%.

As for `Cc1cccc(N(CC(=O)NC2CCCC2)C(=O)CS(=O)CC(=O)Nc2ccc3c(c2)OCO3)c1` (stereo not given), the inhibition was 1.66%.

In the case of `CCOC(=O)c1c(-c2ccc(OC)cc2)csc1NC(=O)CSc1ccccc1`, the inhibition is 9.31%.

Take `CCC1=NN2C(=N)/C(=C\c3ccc(SCc4ccco4)o3)C(=O)N=C2S1`: the inhibition is 7.98%.

As a reminder, the inhibition is the relative decrease from the control value, in per cent.
